HCMV inh – qHTS Assay for inhibitors of the human cytomegalovirus (HCMV); HFF cells, HCMV-luciferase reporter, 72 h; stronger effect = lower value; activity change, negative = inhibition, % at 57.5 µM; 4.5% of 410,000 active; in the data active means activity change below about -60%; inconclusive means no clear call, values can overlap the other calls; inactive means above about -39%
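Steps: HFFs plated, 16 h 37C; compounds added; HCMV-luciferase added to MOI 1 PFU/cell; 72 h 37C; OneGlo reagent, 5 min room temperature; luminescence read, normalized to controls.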
LASV entry inh – qHTS for Inhibitors of binding or entry into cells for Lassa Virus | AID 540256, 2011 | 1.2% of 300,000 active | Lassa virus pseudotype entry inhibition, cell reporter | Potency, µM (series often up to 37.9 µM), for the others: top-dose activity change, negative = inhibition, actives largely listed as inhibitors; calls by dose curve; tested in HEK293 cells; further: potency means the concentration at half of the fitted maximal effect; nearly all actives have a fitted effect of over 50% in size
MARV entry inh – qHTS for inhibitors of binding or entry into cells for Marburg Virus | Marburg virus pseudotyped entry inhibition, cell reporter | Potency, µM (series often up to 37.8 µM), for inactives: at the top dose activity change, negative = inhibition, hits mostly inhibitors | 1.8% of 300,000 active | AID 540276, 2011; calls by dose curve; tested in HEK293 cells; further: potency means the concentration at half of the fitted maximal effect
Vaccinia Venus – qHTS for Stage-Specific Inhibitors of Vaccinia Orthopoxvirus: Venus Reporter Primary qHTS. Vaccinia virus Venus reporter expression, fluorescence. Potency, µM (top dose mostly 36.5 µM), for the others: at the top dose activity change, negative = inhibition, usual class: inhibitors. 0.46% of 330,000 active; calls by dose curve; tested in A549 cells; further: potency means the concentration at half of the fitted maximal effect; nearly all actives have a fitted effect of over 30% in size
Vaccinia mCherry – qHTS for Stage-Specific Inhibitors of Vaccinia Orthopoxvirus: mCherry Reporter Primary qHTS; Vaccinia virus mCherry reporter infection, fluorescence; Potency, µM (doses to about 36.5 µM), without a hit: at the highest dose activity change, negative = inhibition, most hits filed as inhibitors; 0.63% of 310,000 active; AID 720579, 2013; calls by dose curve; tested in A549 cells; further: potency means the concentration at half of the fitted maximal effect; nearly all actives have a fitted effect of over 35% in size
FMDV antiviral – High Throughput Screening for Foot and Mouth Disease Virus Antivirals; FMDV antiviral cell-based qHTS; Potency, µM (titrated, usually from 57.9 µM), for inactives: at the top dose activity change, negative = inhibition, hits mostly inhibitors; 1.2% of 410,000 active; AID 1159524, 2015; calls by dose curve; tested in HEK293T cells; further: read-out not given here; potency means the concentration at half of the fitted maximal effect; nearly all actives have a fitted effect of over 45% in size
* = called active by the depositor; i = inactive; u = inconclusive; x = no result shown; [ ] = another dose, or the depositor's remark. In the library only some 6.5% were active in any assay of this set; here they are far more common. On the % scale 0 is the no-effect control and ±100 the full control effect.

SMILES	HCMV inh	LASV entry inh	MARV entry inh	Vaccinia Venus	Vaccinia mCherry	FMDV antiviral
Cc1nn(-c2ccccc2)c(C)c1C(=O)OCC(=O)Nc1ccccc1	10	-17%	3%	-17%	0%	-9%
CCCc1nn2cc(-c3ccc(C)c(C)c3)nc2s1	-62*	14%[46.1 µM]	-8%[46.1 µM]	-6%	2%	-77%
CC(=O)N1CCC[C@H]1C(=O)NCC1Cc2cc(-c3cnccn3)cc(Cl)c2O1 (stereo partly drawn)	x	x	x	2%	-10%	2%
COc1cccc(C2=NN(C(C)=O)C(c3cn(-c4ccccc4)nc3-c3cccs3)C2)c1 (stereo not drawn)	3	2%[46.1 µM]	-2%[46.1 µM]	-13%	-8%	-5%
COc1ccc(Cl)cc1NC(=O)Cn1c(=O)n(CCCC(=O)NCCc2ccc(OC)c(OC)c2)c(=O)c2ccccc21	-80*	u	u	-7%	-22%	-26%
Cc1oc2c(c1C(=O)Nc1ccccc1Br)C1=NCCN1C=N2	13	10%[46.1 µM]	x	-16%	-19%	44%
Cc1cc(N(C)C)cc(C)c1/C=C/c1ccnc2ccccc12	x	x	x	-23%	-17%	x
COc1cc(C(=O)NCC(c2cccs2)S(=O)(=O)c2ccc(F)cc2)cc(OC)c1OC (stereo not drawn)	0	u	x	-5%	-5%	-21%
Cc1ccc(-c2nc3cccnc3s2)cc1NC(=O)Cc1ccccc1	52	u	x	4%	11%	34%
COC[C@H]1O[C@]2(c3ccccc3)CO[C@@H]1[C@@H](C=Cc1ccccc1)C2	x	u	26%[14.2 µM]	x	x	x
CCOC(=O)c1[nH]c(C)c(CCC(=O)NCc2ccccc2Cl)c1C	-7	-10%[46.1 µM]	x	7%	0%	-6%
COc1ccccc1NC(=O)CSc1nncn2c1cc1sccc12	u	10%[46.1 µM]	x	-30%	u	-15%
O=C(NC1CC1)c1[nH]c(C(F)(F)F)nc1-c1ccccc1	-11	x	x	-7%	i	-21%
COc1c([N+](=O)[O-])c(=O)oc2ccccc12	67	17%	5%	-4%	-4%	-15%
C[C@@H]1O[C@@H](O[C@@H]2C=C3CC[C@@H]4[C@@H](CC[C@]5(C)[C@H](c6ccc(=O)oc6)CC[C@@]45O)[C@@]3(C)CC2)[C@H](O)[C@H](O)[C@H]1O	x	x	x	6.3µM*	10µM*	x
c1ccc(Nc2nc(N3CCNCC3)nc(N3CCOCC3)n2)cc1	126	8.9µM*	11µM*	-6%	-18%	-14%
COc1ccc(CCn2c(=N)c(C(=O)NCc3ccco3)cc3c(=O)n4ccccc4nc32)cc1OC	-95*	x	x	x	x	-13%
CCOC(=O)C1=C(N)Oc2ccc(Br)cc2C1C(C#N)C(=O)OCC (stereo not drawn)	x	x	x	-13%	i	-3%
COCCNC(C)(CCCCC(=O)O)c1nnnn1-c1c(C)cccc1Cl (stereo not drawn)	-9	x	x	x	x	x
CC1CCCN(C(=O)c2ccc(CNc3c(N4CCCCC4)c(=O)c3=O)cc2)C1 (stereo not drawn)	-30	x	x	-7%	8%	-22%
CCOC(=O)c1c(C)nc(C)c(C(=O)OCC)c1-c1ccccc1	9	0%	22%	x	x	0%
O=C(NCCCc1ccccc1)c1nn(-c2ccccc2F)nc1CO	-61*	u	10%[46.1 µM]	-16%	-8%	u
CCC(C)Sc1ccc(-c2nc3ccc(C)cn3c2NC2CCCCC2)cc1 (stereo not drawn)	x	x	x	u	8.9µM*	-12%
Cc1ccc(C)c(C(Nc2ccccc2)c2ccc3ccc(C)nc3c2O)c1 (stereo not drawn)	15	x	x	u	7.9µM*	6%
NC(C(=O)O)C(O)c1ccc(O)c(O)c1 (stereo not drawn)	x	u	1.3µM*	x	x	x
SMILES	HCMV inh	LASV entry inh	MARV entry inh	Vaccinia Venus	Vaccinia mCherry	FMDV antiviral
COCCCn1c(=N)c(C(=O)NCC2CCCO2)cc2c(=O)n3cccc(C)c3nc21 (stereo not drawn)	-27	0%	u	1%	-15%	-25%
O=C(Nc1ccccc1F)c1nc[nH]c1C(=O)NCc1ccccc1	-9	x	x	u	i	0%
OC(CSc1ccccc1)CN1CCN(c2ccccc2)CC1 (stereo not drawn)	-102*	-7%	u	-12%	-20%	-10%
Cc1ccc(C2C3=C(CC(C)(C)CC3=O)NC3=C2C(=O)c2ccccc23)cc1 (stereo not drawn)	-65*	u	u	u	-21%	-25%
Cc1ccc(NC(=O)c2cc(S(=O)(=O)N3CCOCC3)c(Cl)cc2Cl)cc1	u	u	x	-29%	u	25µM*
COC1=C[C@H](C(=O)NC2CCN(Cc3ccccc3)CC2)[C@H](C)[C@@H](c2ccccc2)CC1=O	x	x	9%[14.2 µM]	x	x	x
COc1ccccc1CCn1cnc(-c2ccccc2F)c1CC(C)C	-83*	x	x	x	x	x
COc1cc(/C=C(/C#N)c2nc(-c3cc4ccccc4oc3=O)cs2)cc([N+](=O)[O-])c1O	-87*	x	x	x	x	x
C[C@]12CCC(=O)C=C1CC[C@@H]1C2[C@H](O)C[C@]2(C)C(=O)CCC12 (stereo partly drawn)	32	x	x	x	x	5%
COc1ccccc1N1CCN(C(=O)Cn2c(=O)nc(-c3ccccc3)c3ccccc32)CC1	-8	11%[46.1 µM]	x	-28%	-23%	u
COc1ccccc1NS(=O)(=O)c1ccc(C)c(NC(=O)c2ccc(S(=O)(=O)N3CCCCCC3)cc2)c1	-69*	-13%	u	-26%	-30%	-25%
O=C(Nc1ccc2oc(-c3cccnc3)nc2c1)c1ccc(-c2ccccc2)o1	-73*	u	x	-20%	-16%	35µM*
CCOc1cc(CN2CCN(c3cccc(C(F)(F)F)c3)CC2)ccc1O	-21	-5%	16µM*	x	x	-6%
CC1(C)Cc2c(sc3c2c(=N)n(Cc2ccco2)c(=O)n3Cc2ccc(F)cc2)CO1	-15	7.1µM*	u	u	x	-21%
CC(=O)c1cccc(NC(=O)C2Cc3c(-c4cccc(C(C)=O)c4)ccnc3O2)c1 (stereo not drawn)	u	x	x	-3%	2%	22µM*
COC(=O)[C@@H]1CCCN1Cc1ccc2c(c1)CN(Cc1ccc(OC)c(C)c1)CCO2	x	x	x	9%	-7%	2%
CCN1CC2=C(OC(N)=C(C#N)C2c2ccccc2)/C(=C\c2ccccc2)C1 (stereo not drawn)	-18	u	u	-13%	x	22µM*
O=c1nc(N/N=C/C=C/c2ccccc2)cn[nH]1	15	2.2µM*	-9%[46.1 µM]	-6%	i	u
COc1ccc(OCCNC(=O)c2cccc(Oc3ccc(C(F)(F)F)cc3[N+](=O)[O-])c2)cc1	-66*	-30%	u	-26%	-12%	u
COc1ccc(N2C(=O)CCSC23C(=O)N(Cc2ccc(F)cc2)c2ccccc23)cc1 (stereo not drawn)	u	u	x	u	11µM*	-14%
CCN(CC)C(=O)c1ccccc1NC(=O)c1cccc(S(=O)(=O)N2CCC(C)CC2)c1	-7	-13%[46.1 µM]	x	-14%	-4%	-6%
